Assay results reported in publication PMC5540273 (PLoS ONE, 2017).

Experiments:
Details in all cases: concentration: 1 μM, replicates: in singlicate; n = 1
PHKG1 = test system: PHKG1
PHKG2 = test system: PHKG2
PIK3C2B = test system: PIK3C2B
PIK3C2G = test system: PIK3C2G
PIK3CA = test system: PIK3CA
PIK3CB = test system: PIK3CB
PIK3CD = test system: PIK3CD
PIK3CG = test system: PIK3CG
PIK4CB = test system: T1, PIK4CB
T1 construct: gene PI4KB

PIKFYVE = test system: PIKFYVE
PIM1 = test system: PIM1
PIM2 = test system: PIM2
PIM3 = test system: PIM3
PIP5K1A = test system: PIP5K1A
PIP5K1C = test system: PIP5K1C
PIP5K2B = test system: PIP5K2B
PIP5K2C = test system: T2, PIP5K2C
T2 construct: gene PIP4K2C

PKAC-alpha = test system: T3, PKAC-alpha
T3 construct: gene PRKACA

PKAC-beta = test system: T4, PKAC-beta
T4 construct: gene PRKACB

PKMYT1 = test system: PKMYT1
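Note: KINOMEscan kinase panel screen.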

Question: Which results are given for COc1ccc2nc(-c3cccc(C)n3)nc(Nc3ccncc3)c2c1 [GSK204919]?
Answer: %Inh (PHKG1): 0%; %Inh (PHKG2): 0%; %Inh (PIK3C2B): 3%; %Inh (PIK3C2G): 0%; %Inh (PIK3CA): 0%; %Inh (PIK3CB): 0%; %Inh (PIK3CD): 0%; %Inh (PIK3CG): 0%; %Inh (PIK4CB): 5%; %Inh (PIKFYVE): 81%; %Inh (PIM1): 0%; %Inh (PIM2): 0%; %Inh (PIM3): 0%; %Inh (PIP5K1A): 4%; %Inh (PIP5K1C): 28%; %Inh (PIP5K2B): 0%; %Inh (PIP5K2C): 0%; %Inh (PKAC-alpha): 3%; %Inh (PKAC-beta): 0%; %Inh (PKMYT1): 1%

Question: For Nc1nc(-c2nccs2)c(-c2ccnc3ccccc23)s1 [GW693542], which “%Inh” value (PHKG1) is on record?
Answer: 2%

Question: What about the “%Inh” value (PHKG2) of the same compound?
Answer: 0%

Question: And the “%Inh” value (PIK3C2B)?
Answer: 0%

Question: And the “%Inh” value (PIK3C2G)?
Answer: 0%

Question: What about the “%Inh” value (PIK3CA) of the same compound?
Answer: 0%

Question: What about the “%Inh” value (PIK3CB) of the same compound?
Answer: 0%

Question: And the “%Inh” value (PIK3CD)?
Answer: 0%

Question: And the “%Inh” value (PIK3CG)?
Answer: 0%

Question: And the “%Inh” value (PIK4CB)?
Answer: 0%

Question: And the “%Inh” value (PIKFYVE)?
Answer: 0%

Question: And the “%Inh” value (PIM1)?
Answer: 9%

Question: What about the “%Inh” value (PIM2) of the same compound?
Answer: 0%

Question: And the “%Inh” value (PIM3)?
Answer: 0%

Question: What about the “%Inh” value (PIP5K1A) of the same compound?
Answer: 0%

Question: And the “%Inh” value (PIP5K1C)?
Answer: 45%

Question: What about the “%Inh” value (PIP5K2B) of the same compound?
Answer: 0%

Question: And the “%Inh” value (PIP5K2C)?
Answer: 28%

Question: What about the “%Inh” value (PKAC-alpha) of the same compound?
Answer: 0%

Question: What about the “%Inh” value (PKAC-beta) of the same compound?
Answer: 13%

Question: What about the “%Inh” value (PKMYT1) of the same compound?
Answer: 0%

Question: Which “%Inh” value (PHKG1) does the source give for O=S(=O)(c1ccc(-c2ccnc3[nH]ccc23)cc1)N1CCCC1 [GSK846226] here?
Answer: 0%

Question: What about the “%Inh” value (PHKG2) of the same compound?
Answer: 10%

Question: What about the “%Inh” value (PIK3C2B) of the same compound?
Answer: 3%

Question: And the “%Inh” value (PIK3C2G)?
Answer: 0%

Question: What about the “%Inh” value (PIK3CA) of the same compound?
Answer: 8%

Question: And the “%Inh” value (PIK3CB)?
Answer: 0%

Question: What about the “%Inh” value (PIK3CD) of the same compound?
Answer: 0%

Question: What about the “%Inh” value (PIK3CG) of the same compound?
Answer: 14%

Question: What about the “%Inh” value (PIK4CB) of the same compound?
Answer: 23%

Question: What about the “%Inh” value (PIKFYVE) of the same compound?
Answer: 0%

Question: And the “%Inh” value (PIM1)?
Answer: 13%

Question: What about the “%Inh” value (PIM2) of the same compound?
Answer: 0%

Question: And the “%Inh” value (PIM3)?
Answer: 8%

Question: What about the “%Inh” value (PIP5K1A) of the same compound?
Answer: 37%

Question: What about the “%Inh” value (PIP5K1C) of the same compound?
Answer: 19%

Question: What about the “%Inh” value (PIP5K2B) of the same compound?
Answer: 0%

Question: What about the “%Inh” value (PIP5K2C) of the same compound?
Answer: 0%

Question: What about the “%Inh” value (PKAC-alpha) of the same compound?
Answer: 81%

Question: And the “%Inh” value (PKAC-beta)?
Answer: 71%

Question: What about the “%Inh” value (PKMYT1) of the same compound?
Answer: 0%

Question: What does the source list for CS(=O)(=O)c1ccc(-c2nc3n(c2-c2ccncc2)CCC3)cc1 [SKF-105942]?
Answer: %Inh (PHKG1): 3%; %Inh (PHKG2): 0%; %Inh (PIK3C2B): 0%; %Inh (PIK3C2G): 0%; %Inh (PIK3CA): 0%; %Inh (PIK3CB): 0%; %Inh (PIK3CD): 0%; %Inh (PIK3CG): 0%; %Inh (PIK4CB): 100%; %Inh (PIKFYVE): 0%; %Inh (PIM1): 0%; %Inh (PIM2): 0%; %Inh (PIM3): 0%; %Inh (PIP5K1A): 4%; %Inh (PIP5K1C): 13%; %Inh (PIP5K2B): 21%; %Inh (PIP5K2C): 7%; %Inh (PKAC-alpha): 0%; %Inh (PKAC-beta): 0%; %Inh (PKMYT1): 0%

Question: Which results are given for Cc1ccccc1-n1cnc2c(N)ncnc21 [SKF-97510]?
Answer: %Inh (PHKG1): 0%; %Inh (PHKG2): 10%; %Inh (PIK3C2B): 0%; %Inh (PIK3C2G): 10%; %Inh (PIK3CA): 0%; %Inh (PIK3CB): 0%; %Inh (PIK3CD): 0%; %Inh (PIK3CG): 0%; %Inh (PIK4CB): 0%; %Inh (PIKFYVE): 0%; %Inh (PIM1): 0%; %Inh (PIM2): 0%; %Inh (PIM3): 2%; %Inh (PIP5K1A): 0%; %Inh (PIP5K1C): 0%; %Inh (PIP5K2B): 0%; %Inh (PIP5K2C): 0%; %Inh (PKAC-alpha): 10%; %Inh (PKAC-beta): 0%; %Inh (PKMYT1): 0%
